Screening results (PubChem)
Pol kappa inh-1: qHTS for Inhibitors of Polymerase Kappa. purified Pol kappa, fluorescent DNA synthesis assay, 10 min. DNA polymerase kappa (Homo sapiens), Q9UBT6. Potency, µM (highest dose often 107 µM), without a hit: at the top dose activity, negative = inhibition, actives largely listed as inhibitors. 400,000 compounds, 0.53% hits; further: potency means the concentration at half of the fitted maximal effect; on the % scale 0 is the no-effect control and ±100 the full control effect
Target sequence (Q9UBT6 whole entry, looked up): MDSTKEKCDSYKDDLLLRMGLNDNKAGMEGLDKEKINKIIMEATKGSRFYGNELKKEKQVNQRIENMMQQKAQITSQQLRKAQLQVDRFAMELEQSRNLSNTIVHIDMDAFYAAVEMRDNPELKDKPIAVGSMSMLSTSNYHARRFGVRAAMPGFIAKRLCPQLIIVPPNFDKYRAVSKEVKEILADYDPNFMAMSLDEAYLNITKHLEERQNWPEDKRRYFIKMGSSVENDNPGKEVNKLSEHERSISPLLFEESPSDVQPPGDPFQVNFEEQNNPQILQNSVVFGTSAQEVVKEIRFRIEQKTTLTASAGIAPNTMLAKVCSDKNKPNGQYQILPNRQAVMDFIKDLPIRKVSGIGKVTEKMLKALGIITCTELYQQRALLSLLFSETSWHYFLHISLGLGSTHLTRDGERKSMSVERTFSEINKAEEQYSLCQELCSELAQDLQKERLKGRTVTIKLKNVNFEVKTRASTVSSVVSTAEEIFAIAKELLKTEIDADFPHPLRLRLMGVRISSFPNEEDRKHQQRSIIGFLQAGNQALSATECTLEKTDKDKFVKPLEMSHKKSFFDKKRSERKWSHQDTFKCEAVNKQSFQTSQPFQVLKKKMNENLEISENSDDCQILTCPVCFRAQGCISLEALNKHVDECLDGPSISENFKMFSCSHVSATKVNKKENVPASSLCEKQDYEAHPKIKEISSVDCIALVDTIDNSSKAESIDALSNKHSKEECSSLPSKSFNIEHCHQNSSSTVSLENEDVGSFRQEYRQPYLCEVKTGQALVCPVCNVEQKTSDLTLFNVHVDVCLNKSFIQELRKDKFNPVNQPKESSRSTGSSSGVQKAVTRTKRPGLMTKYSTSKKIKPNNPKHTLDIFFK
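Enzyme at 10 nM met test compounds for 15 min at room temperature. Substrate addition (50 nM final) began the reaction, which was monitored by fluorescence at 0 and 10 min.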
FEN1 inh: qHTS Assay for the Inhibitors of Human Flap endonuclease 1 (FEN1); Recombinant FEN1 flap cleavage, fluorescence, 15 min; Potency, µM (highest dose often 114 µM), inactives show at the top dose activity change, negative = inhibition, actives largely listed as inhibitors; 390,000 compounds, 0.35% hits; AID 588795, 2011; further: potency means the concentration at half of the fitted maximal effect; on the % scale 0 is the no-effect control and ±100 the full control effect; nearly all actives have a fitted effect of over 65% in size
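Nuclease activity of 10 nM FEN1 was measured after 15 min of room-temperature exposure to titrated compounds, by adding 50 nM flap substrate and reading plates at 0 and 15 min.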
Pol eta inh-1: qHTS for Inhibitors of Polymerase Eta. recombinant Pol eta, fluorescent DNA replication assay. Potency, µM (highest dose often 114 µM), for inactives: top-dose activity change, negative = inhibition, actives largely listed as inhibitors. AID 588591, 2011. 390,000 compounds, 1.2% hits; further: potency means the concentration at half of the fitted maximal effect; on the % scale 0 is the no-effect control and ±100 the full control effect
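Pol eta at 10 nM preincubated with compounds 15 min at room temperature; reaction started with fluorescent substrate (50 nM final) and read kinetically at 0 and 10 min.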
WRN helicase inh: qHTS for Inhibitors of WRN Helicase; Potency, µM (doses to about 114 µM), without a hit: at the highest dose activity change, negative = inhibition, most hits filed as inhibitors; Bifunctional 3'-5' exonuclease/ATP-dependent helicase WRN (Homo sapiens), Q14191; 360,000 compounds, 0.46% hits; WRN helicase unwinding, fluorescent forked duplex, kinetic; further: potency means the concentration at half of the fitted maximal effect; on the % scale 0 is the no-effect control and ±100 the full control effect; nearly all actives have a fitted effect of over 55% in size
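Primary qHTS, 1536-well format. 20 nM WRN + compound, 15 min RT; start with 100 nM forked fluorophore/quencher duplex, 2 mM ATP (final); kinetic read ex 525/em 598 nm.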
Pol iota inh: qHTS for Inhibitors of Polymerase Iota; DNA polymerase iota (Homo sapiens), Q9UNA4; Pol iota fluorescent replication assay, 10 min; Potency, µM (titrated, usually from 115 µM), for the others: at the top dose activity, negative = inhibition, actives largely listed as inhibitors; 390,000 compounds, 1% hits; AID 588590, 2011; further: potency means the concentration at half of the fitted maximal effect
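Pol iota at 10 nM preincubated 15 min with compounds at room temperature; reaction started with fluorescent substrate, 50 nM final. Fluorescence read kinetically at 0 and 10 min; buffer-only wells as negative control.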
Pol beta inh: qHTS Assay for Inhibitors of DNA Polymerase Beta. Pol beta primer extension/strand displacement, fluorescence kinetic. P06746. Potency, µM (titrated, usually from 114 µM), for the others: at the highest dose activity change, negative = inhibition, actives largely listed as inhibitors. 340,000 compounds, 1.3% hits; further: potency means the concentration at half of the fitted maximal effect; on the % scale 0 is the no-effect control and ±100 the full control effect
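Kinetic readout of DNA synthesis with strand displacement by Pol beta. Compound and 10 nM enzyme sit 15 min at room temperature; 50 nM substrate starts the reaction, read immediately and at 10 min.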
GALK confirm: Confirmation Assay for Inhibitors of Human Galactokinase (GALK); purified GALK, Kinase-Glo ATP depletion luminescence; Potency, µM (series often up to 115 µM), for the others: top-dose activity, negative = inhibition, actives largely listed as inhibitors; 150 compounds, 70% hits; AID 2015, 2009; shares compounds with Pol eta inh-1
Redox cycling: Confirmatory Assay for Inhibitors of Human Galactokinase (GALK): Phenol-HRP redox assay counterscreen | AID 2035, 2009 | Potency, µM (doses to about 115 µM), for the others: top-dose activity change, negative = H2O2 signal, usual class: inhibitors | shares compounds with Pol eta inh-1 | Phenol red-HRP H2O2 redox cycling, absorbance 600 nm | 150 compounds, 40% hits
HEK293 viability: Secondary Assay for Inhibitors of Human Galactokinase (GALK): HEK-293 Cell Viability Assay; 170 compounds, 10% hits; HEK-293 viability, ATP luminescence (CellTiter-Glo), 24/48 h; Potency, µM (highest dose often 46.1 µM), for inactives: top-dose activity change, negative = cytotoxicity, hits mostly inhibitors; shares compounds with Pol eta inh-1; further: potency means the concentration at half of the fitted maximal effect; on the % scale 0 is the no-effect control and ±100 the full control effect
Pol kappa inh-2: qHTS for Inhibitors of Polymerase Kappa: Confirmatory Assay for Cherry-picked Compounds; shares compounds with Pol eta inh-1; purified Pol-kappa, fluorescent strand-displacement substrate; Potency, µM, hits mostly inhibitors; 920 compounds, 76% hits; AID 720501, 2013; further: potency means the concentration at half of the fitted maximal effect
Pol eta inh-2: qHTS for Inhibitors of Polymerase Eta: Confirmatory Assay for Cherry-picked Compounds; Pol eta primer extension, TAMRA/BHQ fluorescence, 10 min; shares compounds with Pol eta inh-1; 2,600 compounds, 64% hits; Potency, µM, hits mostly inhibitors; further: potency means the concentration at half of the fitted maximal effect
* marks the source's active call; other numbers are inactive results; ? = inconclusive; . = no result given; [ ] = another dose, or the depositor's remark. Only some compounds are listed: those with a hit (about 2.4% of all), similar ones and a draw of the others. The call rests on the fitted dose curve; in most records, active means well fitted curve in the direction sought with a large enough effect; inconclusive means small, poorly fitted or top-dose-only effect, or another doubt; inactive means no such curve, though single readings can be large; an effect the other way counts as inactive or inconclusive.

SMILES	Pol kappa inh-1	FEN1 inh	Pol eta inh-1	WRN helicase inh	Pol iota inh	Pol beta inh	Pol eta inh-2	others
Cc1ccc(-n2nc3ccc(NC(=O)/C=C/c4ccco4)cc3n2)cc1	?	1%	?	-26%[57.1 µM]	25µM*	32µM*	?
CC1=NN(c2ccccc2)C(=O)/C1=C/c1c(O)n(-c2ccc(F)c(Cl)c2)[nH]c1=O	?	?	28µM*	?	-28%	?	.	GALK confirm=30µM*;Redox cycling=5%;HEK293 viability=12%
COc1ccc2cc(C(=O)NCc3ccccc3)c(=Nc3ccc(C(=O)O)cc3)oc2c1	-7%	11%	32µM*	-8%	12%	1%	?
COc1ccc(CNC(=O)Cn2c(=O)nc(-c3ccccc3F)c3cc(Cl)ccc32)cc1OC	-10%[60.1 µM]	12%	-8%	.	-7%	2%	.
COc1cc(NC(=O)CSc2nc(-c3ccco3)cc(C(F)(F)F)n2)cc(OC)c1OC	-2%	-5%	-11%	.	-1%	0%	.
O=C(NC(Cc1ccccc1)C(=O)O)/C(=C/c1ccco1)NC(=O)c1cccc(Br)c1 (stereo unspecified)	?	-4%	20µM*	-17%	?	?	54*	Pol kappa inh-2=19*
COc1ccc(OC)c([C@@H]2Nc3ccc(C(=O)O)cc3[C@@H]3C=CC[C@@H]32)c1	-2%[60.1 µM]	-20%	35µM*	.	-7%	-1%	85*	Pol kappa inh-2=34*
COc1cc(OC)c(NC(=O)CN(C)S(=O)(=O)c2ccc3[nH]c(=O)oc3c2)cc1Cl	?	-23%	22µM*	-7%	-5%	?	?	Pol kappa inh-2=42*
COc1ccc(CCNC(=O)C2CCCN(c3nc4c(C)cc(C)cc4s3)C2)cc1OC (stereo unspecified)	-15%	3%	-14%	.	27%	-7%	.
COc1cccc(N/N=C/c2cccc(Br)c2O)c1	-2%	-2%	-10%	-20%	45%	-23%	.
CC1=C(C(=O)O)N2C(=O)C(NC(=O)c3nn(C)c(C)c3Cl)C2SC1 (stereo unspecified)	-26%	1%	32µM*	-10%	?	9%	48*	Pol kappa inh-2=42*
COc1cc(Cl)cc(C2NC(=O)NC(C)=C2C(C)=O)c1OCC(=O)O (stereo unspecified)	?	-13%	25µM*	-20%[57.1 µM]	?	16µM*	?
CC1(C)OC(C)(C)/C(=C/Nc2ccc(O)cc2)C1=O	-28%	-1%	18µM*	-27%[57.1 µM]	?	?	?	Pol kappa inh-2=?
CN(Cc1ccccc1)C(=O)CSc1nc(-c2ccc(F)cc2)cc(C(F)(F)F)n1	-8%	-19%	-10%	.	-15%	22%	.
O=C(Nc1cc(Cl)cc2c1[nH]c1cnccc12)c1cccnc1	-2%[60.1 µM]	.	.	.	.	.	.
CCOC(=O)c1c(NS(=O)(=O)c2ccc(Br)cc2)sc2c1CCC2	79µM*	-21%	20µM*	?	11µM*	.	?
Cc1c(F)cccc1Cn1cnc2c(cnn2C(C)(C)C)c1=O	-6%	5%	.	.	-9%	.	.
Cc1ccccc1OCC(=O)OCC(=O)Nc1ncc(Cl)c(C)c1Cl	?	-8%	28µM*	-11%[11.6 µM]	?	.	?	Pol kappa inh-2=?
Cc1ccc(S(=O)(=O)N2CCOCC2)cc1C(=O)Nc1ccccc1C(=O)O	6%	3%	-15%	.	-9%	-1%	.
CCC(=O)OC1=C(C(C)=O)N(Cc2ccccc2)S(=O)(=O)c2ccccc21	-6%	-5%	-14%	.	1%	3%	.
O=C(O)c1cc(-c2ccc(/C=N/Nc3ccc([N+](=O)[O-])cn3)o2)ccc1Cl	-44%	-19%	-16%	?	?	?	85*	Pol kappa inh-2=75*
COC(=O)/C(=C/Nc1ccccc1)[N+](=O)[O-]	-4%	-1%	-2%	-8%	7%	0%	.
CCOC(=O)C1(Cc2cccc(F)c2)CCN(C(=O)COC)CC1	0%	16%	1%	4%	-3%	11%	.	GALK confirm=-3%;Redox cycling=0%;HEK293 viability=-19%
Cc1ccc(S(=O)(=O)N2CCN(C(=O)Cc3ccc(S(=O)(=O)N4CCOCC4)s3)CC2)cc1	4%	-16%	3%	11%	2%	10%	.
Cc1cc(C)cc(NC(=O)c2cccc(N3CCCS3(=O)=O)c2)c1	-6%	18%	-11%	.	13%	-2%	.
SMILES	Pol kappa inh-1	FEN1 inh	Pol eta inh-1	WRN helicase inh	Pol iota inh	Pol beta inh	Pol eta inh-2	others
COc1ccc(C2CC(=O)c3c(O)cc(O)cc3O2)cc1O (stereo unspecified)	-17%	11%	1%	-6%	-8%	.	.
S=c1[nH]nc(Cc2sc(-c3ccccc3)nc2-c2ccccc2)o1	-13%	0%	-1%	-16%	-2%	1%	.	GALK confirm=33µM*;Redox cycling=-10%;HEK293 viability=-6%
Cc1cnc2c(C)cccc2c1/C=C/c1ccc(N(C)C)cc1	-11%	-27%	.	.	1%	.	.
CC(/C=C/C(=O)NO)=C\[C@@H](C)C(=O)c1ccc(N(C)C)cc1	6%[19.4 µM]	.	.	.	.	.	.
C#CCN(Cc1ccc(OC)cc1)S(=O)(=O)C=C	-17%	-20%	.	.	-15%	.	.
Cc1ccc(-n2c3c(cc(C(=O)Nc4ccccc4C(N)=O)c2=O)C(=O)CC(C)(C)C3)cc1	-4%	16%	5%	.	13%	3%	.
